The nature of the test: compound effects on multiple myeloma cell viability – MM1S, calcein-AM fluorescence, 48 h, basal, profiling panel (AID 1165).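 Also: viability of MM1S multiple myeloma cells under basal unstimulated conditions; test concentration not given here.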 To be noted: higher = more signal.
For `COC(=O)[C@H](C)NC(=O)CCC1CC(OC(=O)NCc2cccc3ccccc23)CC2(CCCC(COC(=O)NCc3ccccc3)O2)O1` (stereo partly specified), the z-score is 0.621. For the compound `O=C1CCCC=C1C(O)C1CCCCC1` (stereo unspecified), the z-score was 0.766. `COc1ccc(COC(=O)NN=C2C[C@@H](O)[C@@H](O)[C@@H]3[C@@H]4C(=O)N(Cc5ccccc5)C(=O)[C@@H]4CC[C@@H]23)cc1`: the z-score was 0.458. `CO[C@H]1COC(=O)CC=C[C@H](C)[C@H](OC)COC(=O)[C@@H](C)NC(=O)CC=C[C@@H]1C`: the z-score was 0.0674. The value for `CC(C)CON=C1[C@H]2CCn3c(=O)n(C)c(=O)n3[C@H]2[C@H](O)[C@@H]2O[C@H]12` was 0.191; that for `CCOC(=O)CCN1C(=O)[C@H]2[C@H]3[C@H](O)[C@H](O)CC(=NOCC=C(C)CCC=C(C)C)[C@@H]3CC[C@H]2C1=O` was 0.232; that for `CC[C@@H](c1ccccc1)n1c(=O)n2n(c1=O)[C@H]1[C@H](O)[C@@H]3O[C@@H]3C(=NOCc3ccccc3)[C@H]1CC2` was -3.1. On to `CC(CCN1CCCc2nc(C)c(C)cc21)=NO[C@@H](C)c1cn([C@H](CO)Cc2ccccc2)nn1`, for which the z-score is 0.33. The value for `COC(=O)[C@H](C)NC(=O)CCC1CC(OC(=O)NCCc2ccc(F)cc2)CC2(CCCC(COC(=O)NCC3CCCCC3)O2)O1` (stereo partly specified) was -0.574; that for `CCOC(=O)[C@H](Cc1ccccc1)NC(=O)CCC1CC(OC(=O)NCc2ccc3c(c2)OCO3)CC2(CCCC(COC(=O)NCCCN3CCCC3=O)O2)O1` (stereo partly specified) was -0.59; that for `CC(CCC(=O)OC[C@H]1O[C@H](C#Cc2ccccc2)C=C[C@@H]1Oc1ccc(C)cc1)=NOC[C@@H](C)[C@H](OCc1ccccc1)C(C)C` was -1.44. The value for `CCN1C(=O)[C@H]2[C@H]3[C@H](O)[C@H](O)CC(=NOC[C@@H](O)[C@H]4O[C@@H]5OC(C)(C)O[C@@H]5[C@H]4O)[C@@H]3CC[C@H]2C1=O` was 0.388. With `CC(C)CON=C1C[C@@H](O)[C@@H](O)[C@@H]2[C@@H]3C(=O)N(Cc4ccc5c(c4)OCO5)C(=O)[C@@H]3CC[C@@H]12`, the z-score is 0.828. `C=CC[C@@H]1C=C[C@H](ON=C2C[C@@H](O)[C@@H](O)[C@@H]3[C@@H]4C(=O)N(CC)C(=O)[C@@H]4CC[C@@H]23)[C@@H](CO)O1`: the z-score was -1.44. Turning to `CO[C@H]1COC(=O)CCC[C@H](C)[C@H](OC)COC(=O)CC=C[C@@H]1C`, the z-score is -0.469.

Consider `COc1ccc2c(c1)O[C@@H](c1cccc(C(F)(F)F)c1)[C@H](O)C2=O`, for which the z-score is -0.277. Turning to `CC(CCN1CCCc2nc(C)c(C)cc21)=NOC[C@@H](O)COCc1ccco1`, the z-score is -1.31. For the compound `CCN1C(=O)[C@H]2[C@H]3[C@H](O)[C@H](O)CC(=NO[C@@H]4O[C@H](CO)[C@@H](O)[C@H](O)[C@H]4O)[C@H]3CC[C@H]2C1=O`, the z-score was -0.0327.

For `CCOC(=O)[C@H](CC(C)C)NC(=O)CCC1CC(OC(=O)NCc2ccc3c(c2)OCO3)CC2(CCCC(COC(=O)NCCOc3ccccc3)O2)O1` (stereo partly specified), the z-score is -2.19. As for `O=C1C2=CC[C@H]3C(=O)N(c4ccc(F)cc4F)C(=O)[C@H]3[C@H]2[C@H](O)[C@@H]2O[C@H]12`, the z-score is -0.486. The value for `CC(=O)OC[C@H]1O[C@H](C#CCCc2ccccc2)C=C[C@@H]1OC(C)=O` was -3.49. Regarding `CC(C)=NOC(C)CN1CCCc2nc(C)c(C)cc21` (stereo unspecified), the z-score was -0.237.

`COC(=O)[C@H](C)NC(=O)CCC1CC(OC(=O)NCc2cccc3ccccc23)CC2(CCCC(COC(=O)NCCOc3ccccc3)O2)O1` (stereo partly specified): the z-score was -3.37.

In the case of `C[C@@H]1CC[C@@H](C(=O)O)N[C@H]1c1cccc(N2CCOCC2)c1`, the z-score is 0.401. As for `COC(=O)[C@@H]1CC[C@H](C)[C@@H](c2ccc(Br)cc2)N1C[C@H](O)CN=[N+]=[N-]`, the z-score was 0.572.

As to `CCOC(=O)[C@H](Cc1ccccc1)NC(=O)CCC1CC(OC(=O)NCCc2ccc(F)cc2)CC2(CCCC(COC(=O)NCc3cccc(C(F)(F)F)c3)O2)O1` (stereo partly specified), the z-score is -0.0822. Regarding `COc1cccc([C@H]2Oc3ccc(OC)cc3C(=NOCC[C@@H]3C=C[C@H](OC(C)=O)[C@@H](COC(C)=O)O3)[C@@H]2O)c1`, the z-score was 0.445. Regarding `CC(=O)OC[C@H]1O[C@H](CC=NO[C@@H](C)c2cc(-c3c(C)cc(C)cc3C)no2)C=C[C@@H]1OC(C)=O`, the z-score was 0.267. The value for `CCOC(=O)NN=C1C[C@@H](O)[C@@H](O)[C@@H]2[C@@H]3C(=O)N(c4ccc(F)cc4F)C(=O)[C@@H]3CC[C@H]12` was 0.593; that for `O=C1[C@H]2[C@H]3[C@H](O)[C@H](O)CC(=NO[C@@H]4O[C@H](CO)[C@@H](O)[C@H](O)[C@H]4O)[C@H]3CC[C@H]2C(=O)N1C[C@@H]1CCCO1` was 0.7.

Consider `CCOC(=O)[C@H](Cc1ccccc1)NC(=O)CCC1CC(OC(=O)NCCc2ccc(F)cc2)CC2(CCCC(COC(=O)NCCC(C)C)O2)O1` (stereo partly specified), for which the z-score was 0.243. The value for `CO[C@H]1COC(=O)[C@H](C)COC(=O)[C@@H](OCc2ccccc2)C=C[C@@H]1C` was 0.493; that for `O=C1[C@H]2[C@H]3[C@H](O)[C@H](O)CC(=NOC[C@@H](O)COCc4ccco4)[C@@H]3CC[C@H]2C(=O)N1Cc1ccccc1` was 0.727. In the case of `CC(C)=CCCC(C)=CCON=C1C[C@@H](O)[C@@H](O)[C@@H]2[C@@H]3C(=O)N(Cc4ccc5c(c4)OCO5)C(=O)[C@@H]3CC[C@H]12`, the z-score was -2.32. For the compound `COC(=O)[C@H](C)NC(=O)CC=C[C@@H](C)[C@@H]1C=C[C@H](O)[C@@H](CO)O1`, the z-score is 0.203. The value for `COc1ccc(COC(=O)NN=C2C[C@@H](O)[C@@H](O)[C@@H]3[C@@H]4C(=O)N(C[C@@H]5CCCO5)C(=O)[C@@H]4CC[C@@H]23)cc1` was -0.657.

The record behind these values is PubChem BioAssay.
